Test [1] is described as follows: qHTS profiling for inhibitors of Plasmodium falciparum proliferation (AID 504749).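 For activity, negative = inhibition: 0% = DMSO vehicle and full inhibition = artemisinin control.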 Note: nearly all actives have a fitted effect of over 60% in size. The conditions noted are these: P. falciparum in erythrocytes, SYBR Green DNA, 72 h. A digest of the protocol:
(§1)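 Parasite proliferation within erythrocytes, 72 h exposure. Endpoint: SYBR Green I fluorescence after overnight lysis at room temperature. Controls: 0.29 uM artemisinin, DMSO.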

The test system of a further test is 3D7. Described as above. The conditions noted are these: P. falciparum in erythrocytes, SYBR Green DNA, 72 h; series mostly up to 28.7 µM. The essentials:
as §1

Another test relates to 7G8. The test is described as above. The following applies: P. falciparum in erythrocytes, SYBR Green DNA, 72 h; series mostly up to 28.7 µM. The essentials: as §1
The next test has as its system AA1029. The test is described as above. The following applies: P. falciparum in erythrocytes, SYBR Green DNA, 72 h; series mostly up to 28.7 µM. The essentials: as §1
The subject of the next test is AS120. The test is described as above. The conditions noted are these: P. falciparum in erythrocytes, SYBR Green DNA, 72 h; series mostly up to 28.7 µM. A digest of the protocol:
as §1

Another test has as its system ATS189. The description is as above. The conditions noted are these: P. falciparum in erythrocytes, SYBR Green DNA, 72 h; series mostly up to 28.7 µM. The essentials: as §1
Another test concerns ATS95. The test is described as above. The following applies: P. falciparum in erythrocytes, SYBR Green DNA, 72 h; series mostly up to 28.7 µM. The essentials: as §1
The mark [2] stands for this setting: at 28.7 µM (top of the series), parasite line A.
[3] abbreviates: at 28.7 µM (top of the series), parasite line B.

Inconclusive results are not listed. Values without a mark were called inactive. Activity calls are given as the source filed them. Calls come from the whole dose curve; as a rule, active = well fitted inhibition curve with a large enough effect; inconclusive = small, poorly fitted or top-dose-only effect; inactive = flat fitted curve, though single readings scatter.

Here are results for 15 compounds from PubChem BioAssay (NCATS).
Potency is the fitted concentration of half-maximal effect.

Regarding `COC1=CC(=O)C[C@@H](C)[C@]12Oc1c(Cl)c(OC)cc(OC)c1C2=O`, the activity, negative = inhibition is 4.87% in test [1] (setting [2]) and -1.47% in test [1] (setting [3]). The Potency result with 3D7, in the test on 7G8, in the test on AA1029, with AS120, in the test with ATS189 and with ATS95 was “inactive” each time.

`O=C(CCN1CCC(c2ccccc2)C1)c1ccc2c(c1)OCCO2` (stereo not given): the activity, negative = inhibition in test [1] (setting [2]) was 10.2%; in test [1] (setting [3]), 1.82%. The Potency result with 3D7, in the test on 7G8, in the test on AA1029, in the test with AS120, in the test on ATS189 and with ATS95 was “inactive” each time.

Consider `CC(Cc1cccc(C(F)(F)F)c1)NCCOC(=O)c1ccccc1` (stereo not given), for which the results for the activity, negative = inhibition in test [1] (setting [2]) and in test [1] (setting [3]) were 15.8% and 6.99%, respectively. The Potency entry in the test on 3D7, in the test with AA1029, in the test on AS120, in the test on ATS189 and in the test with ATS95 was “inactive” throughout. In the test with 7G8, the Potency was 8.91 µM (active).

Turning to `Oc1c(Cl)cc(Cl)cc1Sc1cc(Cl)cc(Cl)c1O`, the figures for the activity, negative = inhibition in test [1] (setting [2]) and in test [1] (setting [3]) were -0.752% and -1.75%, respectively. Further, the Potency result in the test on 3D7, in the test on 7G8, in the test on AA1029, in the test with AS120, in the test with ATS189 and in the test on ATS95 was “inactive” throughout.

Consider `COc1ccc(CN2CCN(C(c3ccc(F)cc3)c3ccc(F)cc3)CC2)c(OC)c1OC`, for which the Potency is 8.91 µM (active) in test [1] (parasite line A); 8.91 µM (active) in test [1] (parasite line B); 7.94 µM (active) in the test with 3D7; 2.82 µM (active) in the test on 7G8; 10 µM (active) in the test on AA1029; 7.08 µM (active) with AS120. Moreover, the Potency was 10 µM (active) in the test on ATS189 and 12.6 µM (active) in the test with ATS95.

For `CCCCCCCCCCCCCCCC[N+](C)(C)CC`, the Potency in test [1] (parasite line A) is 3.98 µM (active); in test [1] (parasite line B), 5.01 µM (active); in the test with 3D7, 3.55 µM (active); in the test on 7G8 it was 3.55 µM (active); in the test with AA1029, 4.47 µM (active); with AS120 it was 5.01 µM (active). In addition, the Potency in the test on ATS189 is 10 µM (active); with ATS95, 6.31 µM (active).

For the compound `C[N+]1(CCCCC[N+]2(C)CCCC2)CCCC1`, the activity, negative = inhibition was 2.83% in test [1] (setting [2]) and 3.44% in test [1] (setting [3]). In addition, the Potency result in the test with 3D7, in the test with 7G8, with AA1029, in the test on AS120, with ATS189 and in the test on ATS95 was “inactive” in each case.

With `CCOc1ccc(NC(=O)CC(C)O)cc1` (stereo not given), the activity, negative = inhibition in test [1] (setting [2]) is -3.02%; in test [1] (setting [3]), 4.79%. Besides, the Potency entry in the test with 3D7, in the test with 7G8, in the test with AA1029, in the test with AS120, in the test with ATS189 and with ATS95 was “inactive” throughout.

Turning to `Cc1cccn2c(=O)c(-c3nnn[nH]3)cnc12`, the results for the activity, negative = inhibition in test [1] (setting [2]) and in test [1] (setting [3]) were 7.08% and 2.69%, respectively. Besides, the Potency entry in the test with 3D7, with 7G8, in the test with AA1029, in the test on AS120, in the test on ATS189 and in the test with ATS95 was “inactive” throughout.

For `CN=C(NC#N)NCCSCc1csc(N=C(N)N)n1`, the activity, negative = inhibition in test [1] (setting [2]) is 2.51%; in test [1] (setting [3]) it was -0.371%. The Potency entry in the test with 3D7, with 7G8, in the test with AA1029, with AS120, in the test on ATS189 and in the test on ATS95 was “inactive” in each case.

Regarding `O=C(Nc1ccc(Cl)c(Cl)c1)C1CC1`, the results for the activity, negative = inhibition in test [1] (setting [2]) and in test [1] (setting [3]) were -11.1% and -1.73%, respectively. Besides, the Potency entry with 3D7, in the test on 7G8, with AA1029, with AS120, with ATS189 and in the test on ATS95 was “inactive” each time.

In the case of `Cc1c(C(N)=O)cc([N+](=O)[O-])cc1[N+](=O)[O-]`, the activity, negative = inhibition in test [1] (setting [2]) is -7.97%; in test [1] (setting [3]), -2.31%. Besides, the Potency entry with 3D7, in the test on 7G8, with AA1029, in the test with AS120, in the test on ATS189 and in the test with ATS95 was “inactive” in each case.

`CCCn1c(=O)[nH]c(=O)c2[nH]cnc21`: the figures for the activity, negative = inhibition in test [1] (setting [2]) and in test [1] (setting [3]) were -4.05% and 5.13%, respectively. Moreover, the Potency entry in the test with 3D7, with 7G8, with AA1029, in the test with AS120, in the test on ATS189 and in the test with ATS95 was “inactive” in each case.

Turning to `O=C(OCCOCCO)c1ccccc1Nc1cccc(C(F)(F)F)c1`, the activity, negative = inhibition in test [1] (at 12.8 µM (top of the series), parasite line A) is 9.49%; in test [1] (at 12.8 µM (top of the series), parasite line B), 3.82%. Besides, the Potency result in the test on 3D7, in the test on 7G8, with AA1029, with AS120, in the test on ATS189 and with ATS95 was “inactive” each time.

Take `CC1=C(C(=O)OC(C)C)C(c2cccc([N+](=O)[O-])c2)C(C(=O)OC2CN(C(c3ccccc3)c3ccccc3)C2)=C(N)N1` (stereo not given): the Potency in test [1] (parasite line A) is 3.55 µM (active); in test [1] (parasite line B), 7.08 µM (active); in the test on 3D7, 7.08 µM (active); in the test on 7G8, 3.16 µM (active); in the test with AA1029, 7.08 µM (active); with AS120, 4.47 µM (active). In addition, the Potency in the test on ATS189 is 7.08 µM (active); with ATS95, 11.2 µM (active).
